Hits are enriched below; roughly 17% of the tested compounds scored in any of these assays.
TDP1 cell CPT = DT40-hTDP1 cell growth loss with CPT | 12% of 420,000 active | Potency, µM (titrated, usually from 46.2 µM), actives largely listed as inhibitors | chicken DT40 Tdp1-/-;hTDP1 cells + 20 nM CPT, ATP luminescence, 48 h; also: nearly all actives have a fitted effect of over 55% in size
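Chicken DT40 Tdp1-/- cells stably complemented with human TDP1 were seeded at 400 cells/well in medium containing 20 nM camptothecin, exposed to pin-transferred compounds, and grown at 37 °C for at least 48 hr. Viability was read as ATP luminescence.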
ClpP mod = qHTS Assay for Activators of ClpP. ATP-dependent Clp protease proteolytic subunit (Bacillus subtilis (strain 168)), P80244. purified B. subtilis ClpP, FRET peptide cleavage, 20 min. Potency, µM (highest dose often 57.5 µM). 1.9% of 340,000 active. AID 651965, 2013; active = well fitted falling curve with a large enough effect; inconclusive = small, poorly fitted or top-dose-only effect; inactive = no such curve, though single readings can be large or run the other way; also: the source files actives as falling curves though it sought activators and does not explain the sign; nearly all actives have a fitted effect of over 65% in size
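ClpP 10 microg/mL final, pH 8 Tris/KCl buffer with BSA, glycerol, Tween-20; compound pinned in; FRET-FV substrate; RT 20 min; Ex320/Em430; ΔFRET vs ADEP 5.8 microM, DMSO, no enzyme.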
TDP1 block = blocks human tyrosyl-DNA phosphodiesterase 1 | recombinant TDP1, AlphaScreen DNA substrate cleavage | 0.28% of 350,000 active | Potency, µM (top dose mostly 130 µM), actives largely listed as inhibitors; also: nearly all actives have a fitted effect of over 40% in size
Target sequence (Q9NUW8 whole entry, looked up): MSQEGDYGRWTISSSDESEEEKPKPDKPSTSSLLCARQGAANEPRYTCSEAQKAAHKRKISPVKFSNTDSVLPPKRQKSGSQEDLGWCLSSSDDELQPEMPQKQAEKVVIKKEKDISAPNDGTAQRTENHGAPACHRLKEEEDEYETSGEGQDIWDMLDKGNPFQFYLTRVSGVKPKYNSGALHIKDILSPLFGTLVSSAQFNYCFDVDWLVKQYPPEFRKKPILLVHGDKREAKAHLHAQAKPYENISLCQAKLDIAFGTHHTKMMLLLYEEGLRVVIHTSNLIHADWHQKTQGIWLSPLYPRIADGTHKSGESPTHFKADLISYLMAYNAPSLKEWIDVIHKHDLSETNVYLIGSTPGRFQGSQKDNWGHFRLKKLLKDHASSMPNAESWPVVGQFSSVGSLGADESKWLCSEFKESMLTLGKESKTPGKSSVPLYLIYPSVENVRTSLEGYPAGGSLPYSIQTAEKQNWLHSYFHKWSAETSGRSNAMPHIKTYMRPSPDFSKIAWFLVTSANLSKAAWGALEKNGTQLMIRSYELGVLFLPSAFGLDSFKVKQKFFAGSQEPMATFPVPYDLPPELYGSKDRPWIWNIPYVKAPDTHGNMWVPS
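Recombinant E. coli-expressed Tdp1 (1 nM) preincubated with compound 15 min at RT, then 5'-biotin/3'-phosphotyrosine-FITC DNA substrate (15 nM) added for 5 min. AlphaScreen beads (10 ug/ml) added, 10 min RT; tyrosine-FITC cleavage read as signal loss.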
TDP1 cell noCPT = qHTS for Inhibitors of human tyrosyl-DNA phosphodiesterase 1 (TDP1): qHTS in cells in absence of CPT | 15% of 420,000 active | DT40 Tdp1-/- hTDP1 cells, no CPT, ATP luminescence, 48 h | Potency, µM (titrated, usually from 46.2 µM), usual class: inhibitors; also: nearly all actives have a fitted effect of over 55% in size
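Cells were dispensed at 400 per well, compounds added by pin tool, plates incubated ≥48 hr at 37 °C, then CellTiter-Glo added for 30 min at room temperature before luminescence reading. Line: DT40 Tdp1-/- complemented with hTDP1; camptothecin omitted.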
A number is an active result; . = inactive; ? = inconclusive; / = no result shown; ! = repeats disagree. Unless noted, calls follow the shape of the dose curve; as a rule, active = well fitted curve in the direction sought with a large enough effect; inconclusive = small, poorly fitted or top-dose-only effect, or another doubt; inactive = no such curve, though single readings can be large; an effect the other way counts as inactive or inconclusive.

SMILES	TDP1 cell CPT	ClpP mod	TDP1 block	TDP1 cell noCPT
Cn1c(SCc2ccc(F)cc2)nc2ccc(C(=O)NCc3ccc(Cl)cc3)cc21	?	.	.	?
CC(=O)OCC1OC(n2ccc3ccccc32)C(OC(C)=O)C(OC(C)=O)C1OC(C)=O (stereo not given)	?	.	.	?
COCc1cccc(-c2csc(C(C)(O)c3ccc(OC)cc3)n2)c1 (stereo not given)	?	.	/	?
COc1ccc(/C=N/Nc2nc(-c3cccnc3)nc3ccccc23)c(OC)c1	?	.	.	?
CCN(CC)c1ccc(/C=N/Nc2nc(C)cc(=O)[nH]2)c(O)c1	0.021µM	.	.	0.021µM
O=C(CCCOc1ccccc1)Nc1cccnc1	.	.	.	.
Cc1ccc[n+](CC(=O)c2ccc(-c3ccccc3)cc2)c1	.	.	.	.
CC(C)OCCCNC(=O)c1ccncc1	.	.	.	.
COC(=O)c1sc(N)c(C(=O)OC)c1COC(=O)[C@@H](NS(=O)(=O)c1cccc(Cl)c1)C(C)C	?	.	.	18.4µM
COc1cc(OC)c2c(-c3ccccc3)cc(=O)oc2c1C(CCN1CCOCC1)c1ccc(N(C)C)cc1 (stereo not given)	5.8µM	.	.	6.5µM
O=c1[nH]c(/C=C\c2cccc(Cl)c2)nc(O)c1[N+](=O)[O-]	.	.	/	.
CCS(=O)(=O)c1nc(S(=O)(=O)c2ccc(C)cc2)c(N2CCC3(CC2)OCCO3)s1	.	.	.	?
Oc1ccc(-n2nnnc2SCc2ccccc2Br)cc1	.	/	/	.
CCNc1ncc2nc(C)c(=O)n(CCOC)c2n1	.	/	/	.
COCC(=O)Nc1cccc(-c2ccc3nncn3n2)c1	.	.	.	.
CN1CC(=O)N2C(c3ccc(Cl)cc3)c3[nH]c4ccccc4c3C[C@H]2C1=O (stereo not given in full)	15µM	.	/	?
O=C(N/N=C/C(Br)=C/c1ccccc1)c1cccs1	16µM	/	.	18µM
Cc1ccc(NC(=O)COC(=O)Cc2c[nH]c3ccccc23)cc1C	.	.	.	?
Fc1ccc(/C=C2\CCCC3=C2Nc2ncnn2C3c2ccc(F)cc2)cc1 (stereo not given)	14.6µM	?	.	18.4µM
CCn1c(-c2ccccc2)csc1=Nc1ccc(O)cc1	?	.	.	?
Cn1c(=O)oc2cc(S(=O)(=O)N3CCCC(C(=O)N4CC=C(c5ccccc5)CC4)C3)ccc21 (stereo not given)	/	/	.	/
CCCCCCNC(=O)c1c(O)c2cccc3c2n(c1=O)CCC3	?	?	.	29µM
O=C(Nc1cc(Sc2ccccn2)cc([N+](=O)[O-])c1)c1ccc(Cl)cc1	?	.	.	23µM
COC(=O)CCCOc1ccc(Cl)cc1Cl	.	/	.	.
Cc1nnc(NC(=O)CCSCCC(=O)Nc2nnc(C)s2)s1	.	.	31.6µM	.
SMILES	TDP1 cell CPT	ClpP mod	TDP1 block	TDP1 cell noCPT
CCOC(=O)c1c(NC(=O)C(=O)N/N=C/c2ccc(OCC)cc2)sc2c1CCCCC2	?	.	.	?
Cc1cc(C(=O)CN2C(=O)NC(C)(CC(C)C)C2=O)c(C)n1-c1ccc2c(c1)OCO2 (stereo not given)	?	.	.	23µM
COCCC1CCCCN1C(=O)c1cc(COc2ccc(C)nc2)on1 (stereo not given)	21µM	.	.	23µM
CCN(C(=O)COC(=O)COc1ccc(Cl)c(C)c1)C1CCS(=O)(=O)C1 (stereo not given)	.	.	.	.
Cc1ccc2c(C(=O)CCl)c(C)[nH]c2c1	3.7µM	.	/	2.6µM
CC(C)OC(=O)c1cccc(NC(=O)Cn2nnc3sc4c(c3c2=O)CCCC4)c1	?	.	.	?
Cc1ccc(NS(=O)(=O)c2ccc(Cl)c(NC(=S)NC(=O)C3CCCCC3)c2)cc1Cl	23µM	.	.	?
CC(=O)Nc1ccc(-c2csc(NC(=O)C3CC(=O)N(c4ccc5c(c4)OCCO5)C3)n2)cc1 (stereo not given)	18µM	.	.	21µM
O=[N+]([O-])c1cc2oc3c(c2c(C=NCc2ccccc2)c1O)CCCC3	8.2µM	.	.	15µM
O=C(Nc1nccs1)c1ccccc1Br	.	.	/	.
Cc1cccc(NS(=O)(=O)c2ccc3c(c2)n(C)c(=O)n3C)c1C	23.1µM	.	.	?
CCCCCCCCCC[Si](C)(C)CCC(=O)NC(Cc1ccc(C)cc1)c1ccccc1 (stereo not given)	/	/	.	/
CC(C)(Cc1cccc(CC(C)(C)C(=O)O)c1)C(=O)O	?	.	/	.
CCOC(=O)C1(Cc2cccc(OC)c2)CCN(Cc2ccc(OC)c(O)c2)CC1	?	.	.	?
CC(=O)c1cccc(NC(=O)c2ccc3nc(Cc4ccccc4)oc3c2)c1	?	.	.	?
Cc1ccc(C)c(S(=O)(=O)N2CCCOC2CNC(=O)C(=O)NCCc2ccccc2)c1 (stereo not given)	?	.	.	16.4µM
CCN(CC)CCCCCCCCOC(=O)c1cc(OC)c(OC)c(OC)c1	?	.	.	22µM!
CC(C)c1ccc(S(=O)(=O)NCc2nc3cccnc3n2Cc2ccc(F)cc2)cc1	?	.	.	?
CCc1nc2ccc(C(=O)NCCCN3CCCC3=O)cn2c1N(CC)Cc1cccc(Br)c1	20.6µM	.	/	?
COc1ccccc1N1CCN(CCCCNC(=O)c2ccc3ccccc3c2)CC1	?	.	.	21µM
O=C(NCCN1CCOCC1)c1cnn2c(-c3ccccc3)cc(-c3ccccc3)nc12	?	?	.	23µM
COCCNC(=O)C1(C)CCCN(Cc2csc(-c3ccc(Cl)cc3)n2)C1 (stereo not given)	12µM	.	/	13µM
COc1ccc(/C=N/Nc2ncnc(Cl)c2N)cc1OC	.	?	.	?
CC(C)CC(NC(N)=O)C(=O)NCCc1ccc(Cl)cc1 (stereo not given)	.	.	.	.
OC(c1ccc(F)c(F)c1)c1nc(-c2ccc(Cl)cc2)cs1 (stereo not given)	?	.	/	16.4µM
SMILES	TDP1 cell CPT	ClpP mod	TDP1 block	TDP1 cell noCPT
CC[C@]12c3[nH]c4cc(CCC(=O)N(C)C)ccc4c3CCN1C(=O)[C@@H](CC(=O)NC/C=C(\C)CCC=C(C)C)C[C@@H]2C(=O)N1CCN(C(=O)C2CC2)CC1	8.2µM	.	.	6.51µM
COc1ccc(OC)c(C=NNC(=O)NN=Cc2cc(OC)ccc2OC)c1	?	.	/	26µM
O=C(COC(=O)c1cccc(S(=O)(=O)N2CCCC2)c1)Nc1ccccc1Cl	.	/	.	.
O=C1C=CC(=O)N1	3.26µM	.	/	3.26µM
CC(=O)OC(COc1cccc(C)c1)Cn1cnc2ccccc21 (stereo not given)	?	/	.	16µM
CC(C)(C)c1ccc(CC(=O)N2CCC2(C)C(=O)Nc2ccc(F)cc2F)cc1 (stereo not given)	23.1µM	.	/	16.4µM
COCCSc1nc2c([nH]c3ccccc32)c(=O)n1-c1ccc(OC)c(OC)c1	.	.	.	?

Screening data (PubChem BioAssay)
